Results published in PubChem BioAssay (EPA / NIEHS).
Records with an inconclusive call do not appear. The source made the active and inactive calls. How the source made its calls: active means hit-call score of the fitted dose curve at least 0.9, where 1 is the maximum; inconclusive means response in the unintended direction; inactive means score below 0.9.

Assay: CCTE_Deisenroth_AIME_384WELL_CTox_Active: Cytotoxicity Assessment (CTOX) in CCTE's 384-well Estrogen Receptor Transactivation Assay with AIME metabolic competence (metabolism positive), Deisenroth Lab (AID 2284037);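 further: chemicals first conditioned 2 h by alginate-bound induced rat liver S9 before cells; activity means signal loss indicating cell death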
Method: CCTE_Deisenroth_AIME_384WELL (AIME metabolism assay) is a cell-based, single-readout assay that uses VM7Luc4E2, a human mammary gland/breast cell line, with measurements taken at 24 hour after chemical dosing in a 384-well plate.CCTE_Deisenroth_AIME_384WELL_CTox_Active is one of four assay components measured or calculated from the CCTE_Deisenroth_AIME_384WELL assay. It is designed to make measurements of a protease substrate, a type of viability indicator, as detected with substrate cleavage to a fluorescent probe in living cells.CCTE_Deisenroth_AIME_384WELL_CTox_Active is a component of the CCTE_Deisenroth_AIME_384WELL assay that measures the effect of retroftting the VM7Luc ERTA assay with the Alginate Immobolization of Metabolic Enzymes (AIME) metabolism method. AIME is optimized to impart phase I hepatic metabolism using phenobarbital/beta-naphthoflavone induced hepatic S9 from male Sprague Dawley rats. Parent chemicals are incubated for 2 hours in the AIME assay prior to transfer to the VM7Luc ERTA assay plate. […] This endpoint evaluates cytotoxicity in metabolism positive mode. Using a type of flourescent probe in VM7Luc cells, loss-of-signal activity can be used to understand loss of viability. This assay endpoint, CCTE_Deisenroth_AIME_384WELL_CTox_Active, was analyzed with bidirectional fitting in the ERTA assay.
The AIME procedure consists of a preparative "pre-stamping" step using a barium chloride/poly-L-lysine (PLL) solution followed by "stamping" the lid in alginate-hepatic S9 (metabolism positive) or alginate-water (metabolism negative) to form microspheres. Once stamping is completed, the AIME lids are placed in duplicate microplates (metabolism positive or negative) containing chemical solutions and incubated for two hours to facilitate metabolic reactions. The conditioned medium, containing parent chemical or metabolites, is then transferred to the cell-based VM7Luc Estrogen Receptor Transactivation Assay (ERTA) for 24 hours. A typical experimental design tests a 10-point concentration series (0.002 - 200 uM) for 8 compounds (96-well format) (Deisenroth 2020) or 32 compounds (384-well format) (Hopperstad 2022) in single technical replicate. AIME assay controls include trans-stilbene (bioactivated control) and ethylparaben (bioinactivated control). ERTA assay plate controls include 17-beta estradiol (positive control) and DMSO (solvent control). Experiments typically comprise a minimum of four experimental replicates (n=4).

Structure (SMILES)	outcome	AC50
Cc1oc2c(NC(=O)c3c(Cl)cccc3Cl)cccc2c1C(C)(C)O	inactive	–
CC(C)(C)c1cc(/C=C2\SC(N)=NC2=O)cc(C(C)(C)C)c1O	inactive	–
CCCCCCCCCCCO	inactive	–
CCCOC(=O)c1cc(O)c(O)c(O)c1	inactive	–
CCCCCCCCOC(=O)c1cc(O)c(O)c(O)c1	–	158 µM (active)
C[C@]12CC[C@@H]3c4ccc(O)cc4CC[C@H]3[C@@H]1CCC2=O	inactive	–
O=c1[nH]sc2ccccc12	inactive	–
CO[C@H]1/C=C/O[C@@]2(C)Oc3c(C)c(O)c4c(O)c(c(/C=N/N5CCN(C)CC5)c(O)c4c3C2=O)NC(=O)/C(C)=C\C=C\[C@H](C)[C@H](O)[C@@H](C)[C@@H](O)[C@@H](C)[C@H](OC(C)=O)[C@@H]1C	–	41.3 µM (active)
Cc1ncc(CO)c(CO)c1O	inactive	–
CCCCCCCCCC(=O)O	inactive	–
O=C(Nc1ccc(Cl)cc1)Nc1ccc(Cl)c(Cl)c1	–	19.8 µM (active)
Cc1ccc(C(C)C)cc1	inactive	–
CC(O)CC(C)(C)O (configuration not stated)	inactive	–
Cc1c2ccccc2c(C)c2c1ccc1ccccc12	inactive	–
c1ccc2n[nH]nc2c1	inactive	–
CC[C@H](NC(=O)c1cc(F)ccc1NS(=O)(=O)c1cccc2cccnc12)c1ccccc1	inactive	–
Oc1ccccc1	inactive	–
O=C(O)Cn1c(=O)n(Cc2ccc(Br)cc2F)c(=O)c2ccc(Cl)cc21	inactive	–
Oc1ccc2ccccc2c1	inactive	–
OCCO	inactive	–
CCN(CC)C(=O)c1cc(S(=O)(=O)Cc2ccccc2)c(N2CCC(c3ccccc3)CC2)cc1N(CC)CCN(C)C	inactive	–
CC1(C)NC(=O)N(c2ccc([N+](=O)[O-])c(C(F)(F)F)c2)C1=O	inactive	–
